Measurements from PubChem BioAssay AID1347075 (National Center for Advancing Translational Sciences (NCATS), 2019).
Among all 400,000 compounds or so, about 5,500 (1.4%) were called active. A call without a number means that no potency is given here. Roughly 9% stayed inconclusive and do not appear here. The sample holds actives, similar compounds and a random draw of the others, so the mix is not that of the screen. Calls come from the whole dose curve; as a rule, active = well fitted cell-killing curve with a large enough effect; inconclusive = small, poorly fitted or top-dose-only effect, or effect the other way; inactive = flat fitted curve, though single readings scatter.

test: qHTS assay for MDR1-selective chemotherapeutics: Primary screen using the parental adenocarcinoma cell KB-3-1; conditions: KB-3-1 viability, CellTiter-Glo ATP luminescence, 72 h; series mostly up to 46.1 µM; note: nearly all actives have a fitted effect of over 60% in size
Summary of the method: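 Cytotoxicity in the drug-sensitive parental line KB-3-1 was scored as loss of CellTiter-Glo luminescence following 72 h incubation with compound. Values come from curve fitting of normalized concentration-response data.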
Potency is the fitted concentration of half-maximal effect.

Compound | Potency
CCOC(=O)c1c(C)[nH]c(C(=O)COc2ccc3c(c2)OCO3)c1C | inactive
CCCN(C(=O)Cn1ncc2c([nH]c3ccc(C)cc32)c1=O)c1ccccc1C | inactive
Clc1ccc(C[n+]2cc(-c3ccccc3)n3c2CCC3)cc1 | 7.31 µM (active)
CCS(=O)(=O)c1ncc(N(Cc2ccc(F)cc2)Cc2ccco2)c(C(=O)Nc2cc(C)ccc2C)n1 | inactive
Cc1ccc2nc(NC(=O)c3nc(SCc4ccccc4F)ncc3Cl)sc2c1 | inactive
Cc1cccc(CSc2nc3ccncc3n2Cc2ccc(C(=O)O)cc2)c1 | inactive
COc1ccc(-c2c(C)cc3oc(=O)cc(-c4ccccc4)c3c2C)cc1C=O | inactive
CNCCCOc1cc2nc(N3CCCN(C)CC3)nc(NC3CCN(C)CC3)c2cc1OC | inactive
CCOc1ccc(NC(=O)C(CC(C)C)N2Cc3ccccc3C2=O)cc1 (stereo not given) | inactive
Cn1c(-c2ccc(C(=O)c3ccccc3)s2)nc2ccccc21 | inactive
CCOc1cc(NC(=O)CCl)c(OCC)cc1NC(C)=O | 18.4 µM (active)
O=C1CC(c2nnc(Cc3ccc(Cl)cc3)o2)CN1c1ccccc1 (stereo not given) | inactive
COc1ccc2c(c1)c(=Cc1ccc(N(C)C)cc1)c1cc(-c3ccccc3)[n+](C)n12 | 3.66 µM (active)
COc1ccccc1-c1noc(-c2ccc(NCc3ccccc3)c([N+](=O)[O-])c2)n1 | inactive
CN(C)c1ccc(/C=C/C=C/c2ccnc3ccccc23)cc1 | 5.8 µM (active)
O=C(CSc1cn(CC(=O)N2CCOCC2)c2ccccc12)Nc1ccccc1 | inactive
COc1cccc(C(c2c(O)cc(C)n(Cc3ccco3)c2=O)N2CCN(c3ccccc3)CC2)c1 (stereo not given) | inactive
CCC1CCCCN1Cc1c(O)ccc2c(=O)c(Oc3ccccc3Cl)c(C(F)(F)F)oc12 (stereo not given) | inactive
CCN(CC)S(=O)(=O)c1nnc(NC(=O)COc2ccccc2Cl)s1 | inactive
CCc1ccc(C2CC(=O)c3c([nH]c(C(=O)OCc4ccc(C)cc4)c3C)C2)cc1 (stereo not given) | inactive
CC1CC(C)CN(C(=O)CSc2ccsc2[N+](=O)[O-])C1 (stereo not given) | inactive
O=c1[nH]c(CCl)nc2cc(-c3ccc(Cl)cc3)sc12 | 9.2 µM (active)
COc1ccc(-c2csc(-c3c(N)c(C(=O)c4ccc(OC)c(OC)c4)n4ccccc34)n2)cc1 | inactive
COc1ccc(NC(C)=O)cc1NC(=O)CN1CCN(c2ccc(F)cc2)CC1 | inactive
C(=Nc1ccc(/C=C/c2ccnc3ccccc23)cc1)c1cc2c3c(c1)CCCN3CCC2 | inactive

Compound | Potency
CC(Sc1nnc2c(n1)C1CCC2(C)C1(C)C)C(=O)Nc1ccccc1 (stereo not given) | inactive
COc1ccc(-c2nc(=N)sn2-c2ccccc2)cc1 | inactive
O=c1oc2ccccc2cc1-c1cn(-c2ccccc2)c(=S)[nH]1 | 3.66 µM (active)
Cc1nn(-c2ccccc2)c(C)c1NC(=O)COC(=O)c1cc(Cl)ccc1O | inactive
CC(C)Oc1ccc(NC(=O)c2cc3ccccc3o2)cc1 | inactive
COc1ccc(NC(=O)N2CCCn3nc(C)cc32)cc1OC | inactive
CN(c1ccccc1)S(=O)(=O)c1cccc(NC(=O)Cc2ccc(Cl)cc2)c1 | 23.1 µM (active)
CN(C)C(=S)N=c1ssc(=S)n1Cc1ccco1 | 4.11 µM (active)
COc1cc(C(=O)Nc2ccc(-n3c(C)nc4ccccc4c3=O)cc2)cc(OC)c1OC | inactive
COc1ccccc1OCCCn1c(-c2ccc(Cl)cc2)nc2ccccc2c1=O | inactive
CN(C)C1=C2C=CC=CC2/C(=C2/C=Cc3ccccc32)C=C1 (stereo not given) | inactive
CCCc1ccc(OCc2ccc(C(=O)N/N=C/c3cccc([N+](=O)[O-])c3)o2)c(OC)c1 | 18.4 µM (active)
CCc1ccc(NC(=O)c2cnc3c(-c4ccccc4)c(C)nn3c2C)cc1 | inactive
CN1CCN(c2ccc(NC(=O)c3ccc4c(c3)OCCO4)cc2Cl)CC1 | inactive
CCOC(=O)c1ccc(NC(=O)CCn2cnnn2)cc1 | inactive
Cc1ccc(C)c(NC(=O)CSC2=Nc3ccccc3N=C(c3ccc(F)cc3)C2)c1 | inactive
Cc1cc2c(cc3c(SCc4cccc(Cl)c4)nnc(C)n32)o1 | inactive
CCC(O)CNc1nc(-n2nc(C)cc2C)nc2sc3c(c12)CC(C)(C)OC3 (stereo not given) | inactive
CCN(CC)c1ccc(NS(=O)(=O)c2cc(-c3cc(C)no3)ccc2C)c(C)c1 | inactive
Cc1ccc(Cn2c(C)c3cnn(CC(=O)NCc4ccccc4)c(=O)c3c2C)cc1 | 13 µM (active)
COc1ccc(CNc2nc(NCc3ccc(OC)cc3)c3ncn(C4CCCC4)c3n2)cc1 | 6.51 µM (active)
O=C(COC(=O)c1ccccc1OCCOc1ccccc1)Nc1cccc(Br)c1 | inactive
COc1cc(-c2c(-c3ccc4c(c3)OCO4)noc2C)ccc1F | 3.26 µM (active)
O=C(NCC(c1ccc(Cl)cc1)N1CCOCC1)c1ccccc1F (stereo not given) | inactive
CC1CC(C)CN(c2oc(-c3ccc(OCc4ccc(Cl)cc4)cc3)nc2C#N)C1 (stereo not given) | inactive

Compound | Potency
COc1ccc(C)cc1N(CC(=O)N1CCC(C)CC1)S(=O)(=O)c1ccc(C)cc1 | inactive
Cc1ccc(C(CC(=O)O)Nc2nc(N3CCCCC3)nc(N3CCCCC3)n2)cc1 (stereo not given) | inactive
COc1ccc(NC(=O)CCN2CCN(CCO)CC2)cc1 | inactive
O=C(Nc1ccc(OC(F)(F)F)cc1)c1cc2c(=O)n3ccccc3nc2s1 | inactive
CCOc1ccc(OCC)c(NC(=O)c2cc(C)nc3c2c(C)nn3-c2cccc(Cl)c2C)c1 | inactive
C=CC(=O)OCCOCCOCCOCCOC(=O)C=C | 10.3 µM (active)
CCOC(=O)c1cc2occc2n1CC(=O)NC1CCC(C)CC1 (stereo not given) | inactive
COC(=O)c1cc(OCC(=O)NC2CCCc3ccccc32)cc(C(=O)OC)c1 (stereo not given) | inactive
CCOC(=O)c1ccc(NC(=O)c2c(NCc3cccc(OC)c3)sc3c2CCC3)cc1 | inactive
Cc1cc(C)c(C(=O)CSc2nc(C)cc(=O)[nH]2)c(C)c1 | inactive
CCOc1ccc(OCC)c(NS(=O)(=O)c2ccc3[nH]c(=O)ccc3c2)c1 | inactive
CC1(C)N=C(N)NC(Nc2ccc(Cl)cc2)=N1 | inactive
COc1ccccc1C(c1nnnn1C(C)(C)C)N1CCN(Cc2ccccc2)CC1 (stereo not given) | inactive
CCOC(=O)c1c(C)oc2nc(C)nc(Nc3ccc(CC)cc3)c12 | inactive
Cc1cccc(C(=O)N2CCc3cc(CNC(=O)Cc4ccc(F)cc4)ccc32)c1 | inactive
CCc1ccccc1NC(=O)/C(=C/c1ccccc1)c1ccccc1 | inactive
Cc1c(/C=N/N2C(=O)C3C4C=CC(C4)C3C2=O)c2ccccc2n1C (stereo not given) | inactive
COc1ccccc1NC(=O)C1=C(C)Nc2nc(SCC(=O)c3ccc(C)cc3)nn2C1c1ccccc1C (stereo not given) | inactive
COc1cc(C(=O)Nc2ccc(OCc3cc(=O)n4cc(C)sc4n3)cc2)cc(OC)c1OC | inactive
COc1ccc(OC)c(C(c2nnnn2C(C)(C)C)N2CCc3ccccc3C2)c1 (stereo not given) | 23.1 µM (active)
CC1CCCCN1S(=O)(=O)c1ccc(S(=O)(=O)N(CC(=O)Nc2ccccc2)Cc2cccs2)cc1 (stereo not given) | inactive
COc1ccccc1/C=N\Nc1cc(C)nc(-n2nc(C)cc2C)n1 | 7.31 µM (active)
COc1ccc(NC(=O)c2ccc3nc(CCc4ccccc4)oc3c2)c(OC)c1 | inactive
CNC(=O)C[C@H]1C(=O)N(c2ccc(OC)cc2)C[C@@H]1Cc1ccccc1 | inactive
CCc1ccccc1NS(=O)(=O)c1ccc2nc(-c3ccccc3)[nH]c2c1 | inactive

Compound | Potency
CC1=C(C(=O)OCC2CCCCC2)C(c2c(F)cccc2Cl)CC(=O)N1 (stereo not given) | inactive
NC(N)=Nc1nc2ccc(Br)cc2c(=O)[nH]1 | inactive
CC1=C(C(=O)Nc2ccccc2Cl)C(c2cccs2)n2ncnc2N1 (stereo not given) | inactive
CCN(CC)S(=O)(=O)c1ccc(N(C)Cc2ccc(C(F)(F)F)cc2)nc1 | 10.3 µM (active)
COc1cccc(Cn2c(SCc3ccc(C(=O)N4CCC(C)CC4)cc3)nc3ccncc32)c1 | inactive
C/C(=N/NC(=O)CC(=O)N/N=C(\C)c1ccc([N+](=O)[O-])cc1)c1ccc([N+](=O)[O-])cc1 | inactive
COc1ccc(-c2onc(C)c2C)cc1S(=O)(=O)NCC1CCN(Cc2cccc(F)c2)CC1 | inactive
COC(=O)c1ccc(S(=O)(=O)N2CCc3ccccc3C2)cc1 | inactive
O=C(CSc1nnc(CNC(=O)c2ccccc2)n1-c1ccc(F)cc1)Nc1ccccc1F | inactive
CN(NC(=O)c1ccccc1)c1nc2ccccc2nc1C(F)(F)F | 2.91 µM (active)
O=C(Nc1nc2ccc([N+](=O)[O-])cc2s1)c1ccc(S(=O)(=O)N2CCCc3ccccc32)cc1 | 2.06 µM (active)
C/C=C/c1ccc(OCC(=O)OCC(=O)Nc2c(C)nn(-c3ccccc3)c2C)c(OC)c1 | inactive
CCc1cccc(NC(=O)CN(C)S(=O)(=O)c2ccc3[nH]c4c(c3c2)CCCC4)c1 | inactive
Cn1nc(-c2ccccc2)c(CSc2cccc(Cl)c2)c1Cl | 23.1 µM (active)
Cc1onc(-c2ccccc2Cl)c1C(=O)OCc1nnc(-c2ccccc2)o1 | inactive
O=C(C[n+]1ccncc1)c1ccc2c(c1)CCCC2 | inactive
Cc1ccc2cccc(NC(=O)c3ccc(OC(C)C)cc3)c2n1 | inactive
O=C(Nc1nnc(Cc2ccc(Cl)cc2)s1)c1cccnc1 | inactive
Cc1ccc(NC(=O)Nc2sc3nc4n(c(=O)c3c2C)CCC(C)CC4)c(Cl)c1 (stereo not given) | inactive
CCOC(=O)CCP(=O)(O)C(O)(c1ccccc1)c1ccccc1 | inactive
CCN(CC)CCNc1ncnc2c1cnn2-c1cc(Cl)ccc1C | inactive
Cc1cccc(NC(=S)N2CCC(C(=O)c3ccc(F)cc3)CC2)c1 | inactive
CN(C)c1ccc(CSc2ccccc2)cc1 | inactive
COc1ccc2sc(-c3ccc(N(C)C)cc3)c(C#CCO)c2c1 | 16.4 µM (active)
CNC(=O)c1ccc(-c2nc(CN3CCc4ccccc43)c(C)o2)cc1 | inactive
